pPAFAH FP inh – pPAFAH (human) enzyme inhibition | Q13093 | recombinant pPAFAH, FP-rhodamine probe fluorescence polarization | inhibition, % at 3.39 µM | actives 1.5% (n = 330,000) | AID 463082;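 active means inhibition above the mean inhibition across the screen plus 3 SD, cut at about 25% in these data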;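 further: inhibitors block binding of the rhodamine activity-based probe so polarization drops; 0% = enzyme with DMSO and 100% = wells lacking pPAFAH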
Target sequence (Q13093 whole entry, looked up): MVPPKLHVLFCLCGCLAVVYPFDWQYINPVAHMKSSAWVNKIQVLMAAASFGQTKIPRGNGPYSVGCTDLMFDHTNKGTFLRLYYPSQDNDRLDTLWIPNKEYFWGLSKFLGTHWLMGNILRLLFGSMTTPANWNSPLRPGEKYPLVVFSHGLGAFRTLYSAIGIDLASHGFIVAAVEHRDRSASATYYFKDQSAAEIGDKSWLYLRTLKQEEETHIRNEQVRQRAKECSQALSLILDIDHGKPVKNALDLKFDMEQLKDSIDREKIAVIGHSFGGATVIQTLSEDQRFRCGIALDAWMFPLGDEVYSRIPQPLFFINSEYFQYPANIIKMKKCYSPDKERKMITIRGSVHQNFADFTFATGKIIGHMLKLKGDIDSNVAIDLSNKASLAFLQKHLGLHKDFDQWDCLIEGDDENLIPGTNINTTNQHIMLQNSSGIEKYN
PAFAH1B3 inh – blocks human PAF acetylhydrolase 1B catalytic subunit 3 | actives 0.28% (n = 340,000) | recombinant PAFAH1B3, FP-rhodamine probe, fluorescence polarization | inhibition, % at 3.39 µM | Q15102;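 active means inhibition above the screen-wide average of all tested compounds plus 3 SD, cut at about 25% in these data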;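 further: 0% = enzyme with DMSO only and 100% = wells lacking PAFAH1B3 protein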
Target sequence (Q15102 whole entry, looked up): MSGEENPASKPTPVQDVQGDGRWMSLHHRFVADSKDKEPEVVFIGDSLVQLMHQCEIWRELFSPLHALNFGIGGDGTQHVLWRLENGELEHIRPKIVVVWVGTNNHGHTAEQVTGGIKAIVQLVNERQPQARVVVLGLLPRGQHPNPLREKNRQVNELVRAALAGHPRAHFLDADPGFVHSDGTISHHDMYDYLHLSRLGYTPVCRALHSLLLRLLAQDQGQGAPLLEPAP
DAGLB inh – blocks human DAGLB lipase activity | Q8NCG7 | HEK293T DAGLB membrane lysate, EnzChek fluorogenic substrate | inhibition, % at 5.17 µM | actives 0.059% (n = 340,000); in the data active means inhibition above about 34%;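 further: 0% = enzyme with vehicle and 100% = wells lacking enzyme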
PAFAH2 FP inh – PAFAH2 (human) inhibition. Q99487. inhibition, % at 3.39 µM. actives 0.99% (n = 340,000). recombinant PAFAH2, FP-rhodamine activity probe, fluorescence polarization;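 active means inhibition above the mean over all tested compounds plus 3 SD, cut at about 30% in these data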;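 further: inhibitors block probe labeling of enzyme so polarization drops; 0% = enzyme with DMSO and 100% = wells lacking PAFAH2 protein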
ATG4B inh – ATG4B (human) cysteine protease inhibition. Q9Y4P1. ATG4B cleavage of LC3-PLA2, NBD-HPC fluorescence, 1 h. inhibition, % at 8.33 µM. actives 0.51% (n = 340,000). AID 504462; in the data active means inhibition above about 40%
PAFAH1B2 FP inh – PAFAH1B2 (human) inhibition. inhibition, % at 3.39 µM. recombinant PAFAH1B2, FP-rhodamine activity probe, fluorescence polarization. actives 1.2% (n = 340,000). AID 492953. P68402;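 active means inhibition above the mean of all tested compounds plus 3 SD, cut at about 24% in these data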;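 further: 0% = enzyme with DMSO and 100% = wells lacking PAFAH1B2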
pPAFAH confirm – confirmation of human plasma PAF acetylhydrolase (pPAFAH) inhibitors. shares compounds with pPAFAH FP inh. recombinant pPAFAH, FP-Rh probe fluorescence polarization. inhibition, % at 3.39 µM. actives 72% (n = 2,300). AID 463230;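 active means mean inhibition of the triplicate above the hit cutoff set for the earlier primary screen, cut at about 25% in these data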;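 further: 0% = enzyme with DMSO and 100% = wells lacking pPAFAH enzyme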
* marks the source's active call; other numbers are inactive results; . = no result shown. A selection: hits, their analogues and other compounds. The true share with any hit is near 3%.

SMILES | pPAFAH FP inh | PAFAH1B3 inh | DAGLB inh | PAFAH2 FP inh | ATG4B inh | PAFAH1B2 FP inh | pPAFAH confirm
CCCCC1CC(/C(C)=N/NC(N)=O)OC1=O (stereo not drawn) | 58* | 10 | -4 | -3 | -6 | -1 | 2
O=C(CC1C(=O)NCCN1Cc1c(F)cccc1Cl)NCCCn1cccn1 (stereo not drawn) | 1 | 8 | -4 | 2 | -8 | 2 | .
CC(C)(C)C(=O)Nc1scc(-c2ccc(-c3ccccc3)cc2)c1C(=O)O | 43* | 1 | 14 | 0 | 10 | 8 | 25*
O=C(Oc1nsnc1N1CCOCC1)c1ccccc1 | 5 | 1 | 2 | 1 | -15 | -1 | .
O=C(COC(=O)c1cc(=O)[nH]c2ccccc12)NC1CCCCCCC1 | 5 | 2 | -1 | 12 | -6 | 6 | .
CCCCN(Cc1nc2ccccc2c(=O)[nH]1)C(=O)CN1C(=O)NC2(CCCCC2)C1=O | -3 | 8 | 1 | 3 | -10 | 1 | .
COc1ccc(NC(=O)C(Cc2cc(C)cc(C)c2)C(C)C(=O)O)cc1 (stereo not drawn) | -6 | -6 | -2 | -3 | 5 | -1 | .
COc1cc(Cl)c(C)cc1NC(=O)CN1C(=O)C2CCCCC2C1=O (stereo not drawn) | 3 | 1 | 0 | 7 | -12 | 0 | .
COc1cccc(N=Nc2ccc3cccnc3c2O)c1 | 58* | 18 | 26 | -2 | 1 | 5 | 33*
O=S(=O)(Nc1ccc(N=Nc2ccccc2)cc1)c1ccccc1 | 67* | 10 | 16 | 10 | -4 | 4 | 70*
COc1ccccc1NCCC(=O)O | 2 | 10 | 0 | -4 | -3 | -6 | .
CC(=O)N(c1ccc2oc(=O)sc2c1)S(=O)(=O)c1cccs1 | 2 | 5 | 12 | 23 | -5 | 4 | .
O=C(CN1C(=O)c2ccccc2C1=O)NCc1ccc(F)cc1 | -2 | 9 | 1 | 1 | -3 | 2 | .
Cc1ccc(Cn2c(/C=C/c3ccco3)nc3ccccc32)cc1 | 23 | 7 | 4 | 4 | 8 | 3 | .
Cc1ccc(C)c(N2CCN(C(=O)c3ccc(NC4=NC5CS(=O)(=O)CC5S4)cc3)CC2)c1 (stereo not drawn) | 2 | 5 | 2 | 2 | -16 | 4 | .
O=C(NN=C1CCN(Cc2ccccc2)CC1)c1cc2ccccc2cc1O | 47* | 6 | 12 | 4 | 11 | 13 | 21
O=c1oc2ccccc2c2oc3cc(O)c(O)cc3c12 | 73* | 9 | 10 | 34* | -14 | -1 | 81*
O=C(Oc1ccc(-c2ccccc2)cc1)N1CCCCC1 | 44* | 3 | -9 | 0 | 17 | 6 | 81*
CCC(=O)NC(c1cc(Cl)c2cccnc2c1O)C(C)C (stereo not drawn) | 4 | 4 | 8 | 0 | -11 | 4 | .
Cc1ccc(CC#N)c(-c2c(CC#N)ccc(C)c2C)c1C | . | . | -9 | . | . | . | .
CC1CCCN(S(=O)(=O)c2ccc3c(c2)OCCO3)C1 (stereo not drawn) | . | . | -3 | . | . | . | .
O=C(N/N=C\c1c(O)ccc2ccccc12)c1cncc(Br)c1 | 41* | 20 | -9 | 3 | -2 | 7 | 58*
CNC(=O)c1ccsc1NC(=O)CS(=O)(=O)c1ccc(F)cc1 | . | . | -1 | . | . | . | .
CC(=O)Nc1ccc(NC(=O)COC(=O)c2cc(S(=O)(=O)N3CCCC3)ccc2O)cc1 | -3 | 5 | 3 | 9 | -4 | 3 | .
CC(=O)Oc1cc2cccc(OC(C)=O)c(=O)c2c(OC(C)=O)c1OC(C)=O | 91* | 46* | 1 | 88* | -26 | 45* | 34*
SMILES | pPAFAH FP inh | PAFAH1B3 inh | DAGLB inh | PAFAH2 FP inh | ATG4B inh | PAFAH1B2 FP inh | pPAFAH confirm
CC(=O)Nc1ccc(SCC(=O)NC(=O)c2ccc(S(=O)(=O)N(C)C)cc2)cc1 | -3 | 1 | -2 | 7 | -2 | 1 | .
CCc1ccc(CNC(=O)c2ccc(NC(=O)C3=CSCCO3)cc2)cc1 | 1 | 8 | -1 | 8 | 8 | 2 | .
CC(=O)c1sc(NC(=O)CN2C(=O)C3CC=CCC3C2=O)nc1-c1ccccc1 (stereo not drawn) | 3 | 4 | -3 | 9 | 10 | 7 | .
N#CCc1nn2c3c(cnc2c1C#N)C(=O)CCC3 | 53* | 12 | 1 | 1 | -5 | 3 | 4
O=C(c1ccccc1)c1coc2ccc(O)c(Cl)c12 | 6 | 4 | -4 | -3 | 4 | -2 | .
COc1cc(N=Nc2cccc(S(N)(=O)=O)c2)c2ccccc2c1N | 50* | 18 | 26 | 20 | -13 | 12 | 32*
O=C(OCC(=O)N(C1CCCCC1)C1CCCCC1)c1ccc(Cl)nc1 | 5 | 0 | -6 | 1 | 4 | -2 | .
COc1cc2c(cc1OC)CC(C(=O)NCc1ccccc1)NC2 (stereo not drawn) | -4 | 9 | -3 | 0 | -5 | 2 | .
O=C(COc1ccc(Cl)cc1Cl)NN=C1CCCCC1 | -1 | 6 | -1 | 15 | -1 | 0 | .
CC(C)=CCC/C(C)=C/CNC(=O)C[C@H]1C[C@H](C(=O)N(C(C)C)C(C)C)[C@@]2(C)c3[nH]c4cc(CCC(=O)N(C)C)ccc4c3CCN2C1=O | 68* | 4 | 5 | -2 | -5 | 4 | 59*
COc1ccc(C(=O)N/C(=C\c2ccc(Cl)cc2)C(=O)NCc2ccncc2)cc1 | . | . | 2 | . | . | . | .
Cc1oc(-c2ccc(F)cc2)cc1-c1nn2c(-c3ccoc3C)nnc2s1 | 35* | 6 | 15 | 16 | 27 | 0 | 17
CCCCn1c(SCC(=O)c2ccc(O)c(O)c2)nc2ccsc2c1=O | 42* | 2 | 21 | 28 | 8 | 15 | 88*
C(=Nc1cccc2c(N=Cc3ccco3)cccc12)c1ccco1 | 45* | 11 | 2 | 6 | -4 | 7 | 3
O=C(O)CN1CCN(Cc2ccccc2F)C1=O | 58* | 5 | -2 | 3 | -5 | 1 | 2
CCOC(=O)Cc1cc(=O)n2[nH]c(-c3ccccc3)c(-c3ccccc3)c2n1 | 43* | -18 | 12 | -4 | 18 | -5 | 19
Cc1ccccc1N(C(=O)CS(=O)CC(=O)Nc1ccc(F)cc1)C(C)C(=O)NC(C)(C)C (stereo not drawn) | -1 | 6 | 0 | 11 | -12 | -5 | .
O=C1CC(c2ccc(O)c(O)c2)Oc2c1ccc(O)c2O (stereo not drawn) | 60* | 19 | -4 | 50* | -8 | 12 | 60*
O=[N+]([O-])c1cc(Br)cc(C=Nc2ccc3c(c2)OCO3)c1O | 41* | 7 | 19 | 18 | 17 | 6 | 52*
CCOC(=O)C1Nc2ccc(Br)cc2C2C=CCC12 (stereo not drawn) | 35* | 12 | 15 | 14 | 1 | 6 | 4
